From PubChem BioAssay (Tox21) come the findings set out here.

A short description of test [1]: Nuclear factor erythroid 2-related factor 2/antioxidant responsive element (Nrf2/ARE) small molecule agonists: qHTS cell viability counter screen in human keratinocytes (AID 1919968; active = well fitted curve in the direction sought with a large enough effect in the repeat runs; an effect the other way counts as inactive or inconclusive; note: nearly all actives have a fitted effect of over 55% in size; note: potency is the fitted concentration of half-maximal effect). Put shortly: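 Cytotoxicity was multiplexed with the Nrf2/ARE luciferase assay in the same wells. Stably transfected HaCaT keratinocytes were treated with test compounds for 23 h at 37 C. Cell viability was then measured by CellTiter-Fluor fluorescence.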

Test [2] concerns the target Gonadotropin-releasing hormone receptor (Homo sapiens) (UniProt P30968). The experiment in a line: Human gonadotropin-releasing hormone receptor (GnRHR) small molecule agonists, calcium flux assay in GnRHR-HEK293 cells (AID 1920063). Note: nearly all actives have a fitted effect of over 35% in size. Put shortly:
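Agonist activity was measured as intracellular calcium flux in HEK293 cells engineered to stably express human GnRHR. After dye loading for 1 hour at 37 C, compounds in DMSO were added and fluorescence was followed for 3 minutes.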
In general terms: Calcium flux is commonly read through the fluorescence of an indicator in the cells.

Test [3] addresses KiSS-1 receptor (Homo sapiens) (UniProt Q969F8). The experiment in a line: Human kisspeptin (KISS1R) small molecule agonists, calcium flux assay in KISS1R-HEK293 cells (AID 1920064; active = well fitted curve in the direction sought with a large enough effect in the repeat runs; an effect the other way counts as inactive or inconclusive). Summed up:
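Agonist activity is monitored as intracellular calcium rise in engineered HEK293 cells carrying human KISS1R. Cells are dye-loaded for 1 h at 37 C before compound addition, and fluorescence is recorded for 3 min.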

Test [4] in a line: G protein-coupled receptor (GPCR) small molecule agonists, calcium flux assay: HEK293 wild type cell line counter screen (AID 1920065). Put shortly:
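Seed cells, incubate 18 h (37 C, 5% CO2); add calcium dye, 1 h at 37 C; pin-transfer compounds, ATP control or DMSO; read fluorescence 480/540 nm each second for 3 min.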

The nature of test [5]: p53 small molecule agonists, cell-based qHTS assay with human liver microsomes (AID 1963577).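 Note: p53 response element beta-lactamase reporter cells with liver microsomes plus NADPH.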 Summed up: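 HLM-supplemented p53RE-bla reporter assay: 16 h compound exposure at 37 C, microsomes and NADPH each 0.5 mg/mL final, read by fluorescence intensity.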
Test [6] in a line: p53 small molecule agonists, cell-based qHTS assay with rat liver microsomes (AID 1963578). Put shortly:
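Quantitative HTS of the Tox21 10K library: p53RE-bla cells, rat liver microsomes plus NADPH at 0.5 mg/mL final each, 16 h at 37 C, beta-lactamase fluorescence detection.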
(Quantitative high-throughput screening tests each substance at several concentrations.)

Test [7] can be described thus: p53 small molecule agonists, cell-based qHTS assay with human liver microsomes: qHTS cell viability counter screen (AID 1963579). Note: nearly all actives have a fitted effect of over 45% in size. Summed up:
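Viability of p53RE-bla cells is measured as CellTiter-Glo luminescence following a 16 h, 37 C incubation with compound, liver microsomes from human donors and NADPH.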

A short description of test [8]: p53 small molecule agonists, cell-based qHTS assay with rat liver microsomes: qHTS cell viability counter screen (AID 1963580). Note: nearly all actives have a fitted effect of over 45% in size. Put shortly: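 Cytotoxicity counter screen: intracellular ATP read by CellTiter-Glo luminescence in the p53 reporter wells. HCT-116 p53RE-bla cells were treated for 16 h at 37 C alongside rat liver microsomes and NADPH, each 0.5 mg/mL final.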

Test [9] is described as follows: p53 small molecule agonists, cell-based qHTS assay: qHTS cell viability counter screen (AID 1963581). Note: nearly all actives have a fitted effect of over 45% in size. Summed up:
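Viability was counter-screened in parallel with the p53 agonist reporter by measuring intracellular ATP luminescence in the same HCT-116 p53RE-bla wells after 16 h compound treatment at 37 C.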

Test [10] is described as follows: p53 small molecule agonists, cell-based qHTS assay (AID 1963582; active = well fitted activation curve with a large enough effect in the signal ratio in the repeat runs, not every such curve was filed as active; the % refers to the signal ratio; note: potency is the fitted concentration of half-maximal effect). Put shortly:
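Cells carrying a p53-responsive bla reporter are treated with test compounds for 16 h at 37 C; beta-lactamase activity is then detected with LiveBLAzer B/G FRET substrate after 2 h at room temperature.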

Test [11] addresses 5-hydroxytryptamine receptor 2A (Homo sapiens) (UniProt P28223). In words: 5-hydroxytryptamine receptor 2A (HTR2A) small molecule antagonists, cell-based qHTS assay (AID 1963586). Note: nearly all actives have a fitted effect of over 45% in size. Summed up: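 CHO cells stably expressing human HTR2A were plated for 18 h at 37 C, then loaded with calcium dye for 1 h. Compounds were preincubated 5 min at room temperature before DOI (4 nM solution) was added. Kinetic fluorescence was read for 3 min.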

Test [12] shares this target. The experiment in a line: 5-hydroxytryptamine receptor 2A (HTR2A) small molecule agonists, cell-based qHTS assay (AID 1963587). Note: nearly all actives have a fitted effect of over 30% in size. Put shortly: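 Kinetic calcium-flux fluorescence (2 min, 1 sec intervals) after compound addition in agonist mode. HTR2A-CHO cells were cultured 18 h, then dye-loaded 1 h at 37 C.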
Test [13] has as its target Muscarinic acetylcholine receptor M1 (Homo sapiens) (UniProt P11229). In words: Cholinergic receptor muscarinic 1 (CHRM1) small molecule antagonists, cell-based qHTS assay (AID 1963588). Note: nearly all actives have a fitted effect of over 40% in size. Put shortly:
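Compounds were tested at 15 concentrations in three independent runs. Dye-loaded CHRM1-CHO cells were exposed 5 min at room temperature before stimulation by acetylcholine added at 50nM. Intracellular calcium was read kinetically on FDSS for 3 min.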

Test [14] shares this target. In words: Cholinergic receptor muscarinic 1 (CHRM1) small molecule agonists, cell-based qHTS assay (AID 1963589). Note: nearly all actives have a fitted effect of over 35% in size. Put shortly: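 Cells were plated and incubated 18 h at 37 C/5% CO2, loaded with calcium dye for 1 h at 37 C, then treated with compounds in DMSO. Fluorescence was recorded kinetically at 1 sec intervals.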
Test [15] can be described thus: cAMP Responsive Elements (CRE) small molecule agonists, cell-based qHTS assay (AID 1963590). Summed up:
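Cells carrying a CRE-driven beta-lactamase reporter (HEK 293T) are seeded, incubated overnight (18 h), and treated with test compounds for 3 h at 37 C; reporter activity is then detected with a FRET substrate after 2 h at room temperature.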

Test [16] is described as follows: cAMP Responsive Elements (CRE) small molecule antagonists, cell-based qHTS assay (AID 1963591; active = well fitted inhibition curve with a large enough effect in the signal ratio in the repeat runs, not every such curve was filed as active; the % refers to the signal ratio). Put shortly:
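Cells (CRE-bla HEK 293T, DMEM with 10% dialyzed FBS and 25 mM HEPES) are seeded and incubated 18 h. Compounds are added with NKH477 agonist at 0.25 uM final for 3 h, then FRET substrate for 2 h.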

Test [17] has as its target Beta-2 adrenergic receptor (Homo sapiens) (UniProt P07550). In words: Adrenergic beta2 receptor (ADRB2) small molecule antagonists, cell-based qHTS assay (AID 1963592). Note: series mostly up to about 92 µM; nearly all actives have a fitted effect of over 50% in size. Summed up: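 Assay format: CHO-ADRB2 cells, 18-20hr seeding at 37C/5% CO2, then compound plus 1nM isoproterenol agonist mix for 0.5hr RT. Homogeneous time-resolved fluorescence cAMP detection after 1hr, expressed as 665/615 nm ratio.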

Test [18] shares this target. The experiment in a line: Adrenergic beta2 receptor (ADRB2) small molecule agonists, cell-based qHTS assay (AID 1963593).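 Note: CHO cells stably overexpressing human ADRB2.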 Put shortly: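 CHO cells stably over-expressing ADRB2 were plated overnight at 37C, then dosed with compounds plus a stimulation mix containing 100uM IBMX and 25uM Ro-20-1724 for 0.5hr at room temperature. cAMP was measured by HTRF competition, 1hr.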

In test [19] the target is D(2) dopamine receptor (Homo sapiens) (UniProt P14416). The experiment in a line: Dopamine D2 receptor (DRD2) small molecule agonists, cell-based qHTS assay (AID 1963594). Note: nearly all actives have a fitted effect of over 35% in size. Put shortly:
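cAMP accumulation in DRD2-HEK293 cells measured by HTRF after 1 h detection; compounds added 10 min before NKH477 (200nM […]) forskolin-analogue stimulation, 30 min at room temperature, with Ro20-1724 present at 0.1 mM final.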

For test [20] the target is unchanged. The experiment in a line: Dopamine D2 receptor (DRD2) small molecule antagonists, cell-based qHTS assay (AID 1963595; active = well fitted inhibition curve with a large enough effect in the signal ratio in the repeat runs, with a control signal flat; the % refers to the signal ratio). Put shortly:
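Stable D2 receptor HEK293 line, 24 h after seeding. Compound preincubated 10 min, then quinpirole (12 nM) with forskolin analogue NKH477 (200 nM), 30 min, room temperature. Detection by time-resolved FRET of cAMP.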

A number with no mark means an inactive call. Inconclusive results are not listed. The source made the active and inactive calls. Unless noted, calls come from the whole dose curve.

KiSS-1 receptor (Homo sapiens), sequence (Q969F8 whole entry, looked up): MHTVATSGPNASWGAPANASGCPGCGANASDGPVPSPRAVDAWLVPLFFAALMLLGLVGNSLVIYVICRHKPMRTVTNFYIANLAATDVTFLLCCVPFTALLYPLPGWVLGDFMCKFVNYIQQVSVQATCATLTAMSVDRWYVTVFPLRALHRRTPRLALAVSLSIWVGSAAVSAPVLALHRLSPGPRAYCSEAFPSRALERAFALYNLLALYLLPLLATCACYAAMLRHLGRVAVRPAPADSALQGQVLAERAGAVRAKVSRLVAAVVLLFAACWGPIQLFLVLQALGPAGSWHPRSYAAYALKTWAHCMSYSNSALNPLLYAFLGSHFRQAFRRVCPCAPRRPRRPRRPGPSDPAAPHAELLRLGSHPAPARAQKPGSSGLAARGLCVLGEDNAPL
Gonadotropin-releasing hormone receptor (Homo sapiens), sequence (P30968 whole entry, looked up): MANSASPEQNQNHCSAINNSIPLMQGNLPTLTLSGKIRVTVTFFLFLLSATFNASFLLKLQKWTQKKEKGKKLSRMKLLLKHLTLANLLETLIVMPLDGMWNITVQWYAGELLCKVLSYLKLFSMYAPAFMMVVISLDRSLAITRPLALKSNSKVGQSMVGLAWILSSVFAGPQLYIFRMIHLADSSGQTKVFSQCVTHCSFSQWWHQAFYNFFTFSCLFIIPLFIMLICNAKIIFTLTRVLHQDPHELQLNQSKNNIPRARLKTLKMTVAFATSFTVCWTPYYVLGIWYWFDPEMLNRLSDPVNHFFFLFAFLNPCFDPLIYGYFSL
D(2) dopamine receptor (Homo sapiens), sequence (P14416 whole entry, looked up): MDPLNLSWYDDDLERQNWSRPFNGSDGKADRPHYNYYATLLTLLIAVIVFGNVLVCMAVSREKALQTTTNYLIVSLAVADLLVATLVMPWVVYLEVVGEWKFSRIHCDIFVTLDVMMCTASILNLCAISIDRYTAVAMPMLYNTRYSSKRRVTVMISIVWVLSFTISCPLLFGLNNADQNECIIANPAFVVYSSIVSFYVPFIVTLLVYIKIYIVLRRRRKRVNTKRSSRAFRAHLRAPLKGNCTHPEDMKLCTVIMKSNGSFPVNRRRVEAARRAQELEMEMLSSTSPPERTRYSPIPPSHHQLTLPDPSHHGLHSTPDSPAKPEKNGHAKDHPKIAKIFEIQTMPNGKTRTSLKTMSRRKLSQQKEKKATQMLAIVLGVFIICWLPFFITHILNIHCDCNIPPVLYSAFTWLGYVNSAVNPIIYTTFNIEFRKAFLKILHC
5-hydroxytryptamine receptor 2A (Homo sapiens), sequence (P28223 whole entry, looked up): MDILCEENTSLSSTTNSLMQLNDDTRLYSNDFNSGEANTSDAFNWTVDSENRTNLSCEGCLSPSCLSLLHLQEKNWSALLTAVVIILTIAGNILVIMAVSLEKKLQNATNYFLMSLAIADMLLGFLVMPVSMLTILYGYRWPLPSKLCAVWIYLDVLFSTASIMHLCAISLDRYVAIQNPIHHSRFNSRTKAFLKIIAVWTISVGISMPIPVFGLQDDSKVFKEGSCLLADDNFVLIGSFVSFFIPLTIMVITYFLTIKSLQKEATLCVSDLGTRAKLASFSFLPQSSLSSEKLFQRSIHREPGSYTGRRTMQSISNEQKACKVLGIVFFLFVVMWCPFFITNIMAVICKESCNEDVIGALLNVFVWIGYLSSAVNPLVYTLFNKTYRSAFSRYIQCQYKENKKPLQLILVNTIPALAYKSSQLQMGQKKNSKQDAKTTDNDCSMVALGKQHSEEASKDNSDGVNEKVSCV
Beta-2 adrenergic receptor (Homo sapiens), sequence (P07550 whole entry, looked up): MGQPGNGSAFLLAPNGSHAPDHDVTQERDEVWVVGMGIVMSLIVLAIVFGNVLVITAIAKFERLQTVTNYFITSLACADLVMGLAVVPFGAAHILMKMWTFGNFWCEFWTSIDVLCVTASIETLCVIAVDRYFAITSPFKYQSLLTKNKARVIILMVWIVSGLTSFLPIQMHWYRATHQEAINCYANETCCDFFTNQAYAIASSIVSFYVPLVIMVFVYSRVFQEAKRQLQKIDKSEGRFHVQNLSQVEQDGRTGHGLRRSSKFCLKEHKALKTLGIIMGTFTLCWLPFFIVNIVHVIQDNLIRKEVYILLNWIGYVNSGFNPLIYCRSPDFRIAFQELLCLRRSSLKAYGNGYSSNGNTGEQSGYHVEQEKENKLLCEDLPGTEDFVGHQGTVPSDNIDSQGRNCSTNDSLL
Muscarinic acetylcholine receptor M1 (Homo sapiens), sequence (P11229 whole entry, looked up): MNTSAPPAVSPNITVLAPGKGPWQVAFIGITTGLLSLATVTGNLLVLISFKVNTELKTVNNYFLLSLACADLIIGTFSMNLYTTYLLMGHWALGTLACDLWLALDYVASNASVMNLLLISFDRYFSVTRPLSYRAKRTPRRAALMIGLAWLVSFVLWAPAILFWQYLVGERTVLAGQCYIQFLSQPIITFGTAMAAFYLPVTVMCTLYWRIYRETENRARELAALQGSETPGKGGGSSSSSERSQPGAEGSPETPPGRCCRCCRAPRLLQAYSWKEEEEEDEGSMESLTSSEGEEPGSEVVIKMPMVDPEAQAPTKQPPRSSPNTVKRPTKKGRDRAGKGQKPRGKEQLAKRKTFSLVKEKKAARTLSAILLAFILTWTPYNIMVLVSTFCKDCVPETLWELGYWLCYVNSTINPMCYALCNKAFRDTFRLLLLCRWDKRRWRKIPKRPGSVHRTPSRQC

As to `O=C(CS(=O)Cc1ccco1)NC/C=C\COc1cc(CN2CCCCC2)ccn1` (stereo unspecified), the Potency entry in [1], in test [2], in test [3], in test [4], in test [5] and in test [6] was “inactive” in each case. Further, the Potency result in test [7], in [8], in test [9], in test [10], in test [11] and in [12] was “inactive” each time. Moreover, the Potency result in test [13], in [14], in test [15], in test [16], in [17] and in test [18] was “inactive” throughout. For the same compound, the Potency entry in test [19] and in test [20] was “inactive” in each case.
`O=C(OCCOCCOCCOC(=O)c1ccccc1)c1ccccc1`: the Potency entry in test [1], in [2], in test [3], in test [4], in test [5] and in test [6] was “inactive” in each case. Besides, the Potency result in [7], in test [8], in test [9], in test [10], in test [11] and in [12] was “inactive” each time. For the same compound, the Potency entry in test [13], in test [14], in [17], in test [18], in [19] and in [20] was “inactive” each time.
On to `O=Cc1ccc(O)c(O)c1O`, for which the Potency result in [1], in test [2], in test [3], in [4], in test [5] and in test [6] was “inactive” throughout. The Potency result in test [7], in test [8], in test [9], in test [10], in test [11] and in test [12] was “inactive” in each case. Also, the Potency result in test [13], in test [14], in [16], in test [17], in [19] and in test [20] was “inactive” in each case.
As to `CC(C)COC(=O)/C=C/c1ccccc1`, the Potency result in [1], in test [2], in [3], in test [4], in [5] and in test [6] was “inactive” each time. Also, the Potency entry in test [7], in test [8], in test [9], in test [10], in test [11] and in [13] was “inactive” in each case. For the same compound, the Potency result in test [14], in test [15], in test [17], in test [18], in test [19] and in test [20] was “inactive” in each case.
Regarding `Brc1c(NC2=NCCN2)ccc2nccnc12`, the Potency result in test [1], in [2], in test [3], in [4], in test [5] and in test [6] was “inactive” in each case. Moreover, the Potency result in [7], in test [8], in [9], in test [10], in [15] and in [16] was “inactive” in each case. Further, the Potency entry in test [17], in [18], in test [19] and in test [20] was “inactive” in each case.
With `O=C(NOCC1CC1)c1ccc(F)c(F)c1Nc1ccc(I)cc1Cl`, the figures for the Potency in [1] and in test [10] were 29.8 µM (active) and 19.9 µM (active), respectively. The Potency entry in [2], in test [3], in test [4], in test [5], in test [6] and in [7] was “inactive” in each case. For the same compound, the Potency entry in [8], in test [9], in [12], in test [13], in test [14] and in test [17] was “inactive” in each case. Further, the Potency result in [19] and in [20] was “inactive” in each case.
